# Assay results taken from PubChem BioAssay AID1224817 (Yan Lab, Georgia Cancer Center, Augusta University, 2016).
# Several values for one entry are separate records, joined by “and”; a condition that tells them apart may be missing. Equal values may be shown once. Out of some 2,000 compounds screened, about 25 (1%) were called active.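 Rule for the calls: active = log2 luciferase ratio at or below -0.5849, meaning signal at two thirds of solvent-only control or lower; inactive = the rest.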 Only a selection was taken, and actives are over-represented in it overall.
# Assay: inhibitors of EIF4E gene expression, primary screen, cell-based, HT1080, luciferase reporter (AID 1224817);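 note: luciferase reports endogenous eIF4E expression since it is co-expressed from the native EIF4E locus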
# Details: HT1080 EIF4E-luc2 knock-in reporter, 16 h, at 2.5 µM, active compounds read low
row,Structure (SMILES),log2 luciferase activity ratio
1,Oc1c(C(O)(c2ccccc2)c2ccc3ccccc3c2O)ccc2ccccc12,0.313 (inactive)
2,N=C(CC(=O)Nc1ccccn1)c1ccccc1,0.825 (inactive)
3,CC(=O)Nc1ccc(-c2cc(C(=O)O)c3cc4ccccc4cc3n2)cc1,0.356 (inactive)
4,NCCSCCC(=O)O,-0.0504 (inactive)
5,O=C1OC(c2ccc(O)c(-c3ccccc3)c2)(c2ccc(O)c(-c3ccccc3)c2)c2c(Cl)c(Cl)c(Cl)c(Cl)c21,-0.153 (inactive)
6,O=C(O)C1CC[N-]CC1.O=C(O)C1CC[N-]CC1.[Cl][Pt+2]([Cl])([Cl])[Cl],-0.241 (inactive)
7,CC(=O)Nc1cc(CN2CCCCC2)c(O)c2ncccc12,-0.0787 (inactive)
8,CC(C)C(Nc1ncnc2nc[nH]c12)C(=O)O (centres undefined),0.37 (inactive)
9,O=C1Nc2ccccc2/C1=N\[O-].O=C1Nc2ccccc2/C1=N\[O-].[Cu+2],0.0071 (inactive)
10,CN(C)CCCNc1cc(O)c2c(c1O)C(=O)c1ccccc1C2=O,1.39 (inactive)
11,COc1nc(N)nc2c1ncn2C1CC(O)C(CO)O1 (centres undefined),0.0307 (inactive)
12,CC1CN(CCO)CCN1c1ccccc1 (centres undefined),0.393 (inactive)
13,OC(Cc1ccccc1)(Cc1ccccc1)c1ccccc1,-0.0177 (inactive)
14,Cc1ncc(COP(=O)(O)O)c(C)c1O,0.148 (inactive)
15,CN1CCN(c2nc3c(c(=O)n(C)c(=O)n3C)n2C)CC1,-0.0962 (inactive)
16,O=C(N/N=C/c1ccc2c(c1)CCC2)c1ccccc1O,0.157 (inactive)
17,CC1(CC(=O)O)OC2CCCCCC2O1 (centres undefined) (tested in a mixture with another compound),0.0163 (inactive)
18,CN(CCc1ccccn1)c1ccc2c(c1)C(=O)c1ccccc1-2,0.213 (inactive)
19,NC(N)=N/N=C/c1ccc(O)c(C(=O)O)c1,0.267 (inactive)
20,O=C(O)CNc1ccc(C(=O)O)cc1,-0.647 (active)
21,C[C@@H]1C[C@H]2[C@@H]3CCC4=CC(=O)C=C[C@]4(C)[C@@]3(Cl)[C@@H](Cl)C[C@]2(C)[C@@]1(O)C(=O)COP(=O)(O)O,0.28 (inactive)
22,O=C(O)/C=C/C(=O)Nc1cccc2c1-c1ccccc1C2=O,-0.335 (inactive)
23,C/C(=N\NC1=NCCN1)c1cn(C2=NCCN2)nc1C,0.0578 (inactive)
24,O=C(O)c1ccc(Cc2ccccc2C(=O)O)cc1,-0.21 (inactive)

row,Structure (SMILES),log2 luciferase activity ratio
1,COc1ccc2c3c(ccc2c1)NC(C(=O)O)CC3 (centres undefined),1.85 (inactive)
2,Nc1ccc(N=Nc2ccc(-c3ccc(O)cc3)cc2)c2ccc(S(=O)(=O)O)cc12,0.247 (inactive)
3,Oc1ccc2ccccc2c1CN(Cc1c(O)ccc2ccccc12)C1CCCCC1,-0.018 (inactive)
4,CC[C@]12CCCN3CCc4c(n(c5ccccc45)C(=O)C1)[C@@H]32,-0.317 (inactive)
5,Oc1cccnc1CN1CCCCC1,-0.635 (active)
6,Cc1ccc(C)c(C2NC(=O)c3ccccc3N2)c1 (centres undefined),-0.685 (active)
7,Cc1cc(N2CCOCC2)nc2ccc(Cc3ccc4nc(N5CCOCC5)cc(C)c4c3)cc12,0.197 (inactive)
8,NCCNCC(O)CO (centres undefined),0.073 (inactive)
9,C[n+]1cccc(/C=C/c2ccc3cccc(O)c3n2)c1,0.721 (inactive)
10,COc1ccc(/C=N/NC(=O)O)cc1,0.161 (inactive)
11,O=C(O)/C=C\C(=O)Nc1ccccn1,0.0837 (inactive)
12,CN(CCO)Cc1ncccc1O,-0.625 (active)
13,O=c1ccc2nc3ccc(O)cc3oc-2c1,-0.212 (inactive)
14,O=C(O)C(C1NCCS1)N1C(=O)c2ccccc2C1=O (centres undefined),-0.326 (inactive)
15,Cc1cc(=Nc2ccc3c(c2)c(N)cc(C)[n+]3C)nc(N)n1C,-0.0953 (inactive)
16,CN(C)Cc1ccc(O)c(CN(C)C)n1,-0.0218 (inactive)
17,O=C(O)c1ccc(NS(=O)(=O)Cc2ccccc2)cc1,0.0192 (inactive)
18,Cc1nc(CN2CCCCC2)c(O)c(=O)[nH]1,-0.0244 (inactive)
19,COC(=O)[C@@]12OC[C@]34[C@H]([C@@H](O)[C@@H]1O)[C@@]1(C)C=C(OC5OC(CO)C(O)C(O)C5O)C(=O)[C@@H](C)[C@@H]1C[C@H]3OC(=O)[C@H](OC(=O)/C=C(\C)C(C)C)[C@@H]24 (some centres undefined),0.215 (inactive)
20,N=C(N)c1ccc(/C=C/c2ccc(C(=N)N)cc2)cc1,-0.247 (inactive)
21,NCC(=O)Nc1ccccc1,-0.679 (active)
22,c1ccc2cc(-c3cc(-c4cc(-c5ccc6ccccc6c5)on4)no3)ccc2c1,0.0163 (inactive)
23,CN(C)Cc1cc(C(=O)O)cc(CN(C)C)c1O,-0.293 (inactive)
24,COc1c2c(cc3c1[C@@H]1Oc4c(ccc(O)c4CC=C(C)C)[C@@H]1CO3)OC(C)(C)C=C2,-0.0761 (inactive)

row,Structure (SMILES),log2 luciferase activity ratio
1,O=C(O)C(=O)/C=C(\O)c1ccc(Br)cc1,-0.065 (inactive)
2,CCCCCC[C@H]([C@H](C)O)n1cnc2c(N)ncnc21,-0.0979 (inactive)
3,O=C(O)C1Cc2c([nH]c3ccccc23)C(CCCCO)N1 (centres undefined),-0.0145 (inactive)
4,Nc1nccc(Nc2ccc(S(N)(=O)=O)cc2)n1,-0.103 (inactive)
5,CC1(C)CC23C4COC(=O)C2CCC1C3CC4=O (centres undefined),0.113 (inactive)
6,COc1cc2c(cc1OC)C(CCN)=NCC2,-0.216 (inactive)
7,O=C(O)c1nnsc1-c1csnn1,-0.0043 (inactive)
8,O=C(O)CCn1cnc2c(=S)nc[nH]c21,-0.179 (inactive)
9,Cc1cc(N2CCCCC2)nc2ccc(Cc3ccc4nc(N5CCCCC5)cc(C)c4c3)cc12,0.559 (inactive)
10,Cc1[nH]n(-c2ccc(S(=O)(=O)O)cc2)c(=O)c1N=Nc1ccccc1,0.391 (inactive)
11,NNC(=O)C(O)C(O)C(=O)NN (centres undefined),0.225 (inactive)
12,C/C=C/c1cc2c(c(=O)o1)C(=O)[C@@H](O)[C@H](C)O2,0.166 (inactive)
13,O=C1COC(c2ccccc2O)=NN1CCCN1CCCC1,0.0493 (inactive)
14,NC(Cc1c[nH]c2ccc([N+](=O)[O-])cc12)C(=O)O (centres undefined),0.208 (inactive)
15,CCCCN(c1ccccc1)c1ncnc2c1cnn2C,-0.0702 (inactive)
16,O=C(O)C1C(C(=O)O)C(C(=O)O)C1C(=O)O (centres undefined),-0.115 (inactive)
17,CNC1C(OC2C(OC3C(O)C(O)C(N=C(N)N)C(O)C3N=C(N)N)OC(C)C2(O)/C=N/NC(N)=S)OC(CO)C(O)C1O (centres undefined),-0.0125 (inactive)
18,Nc1ccccc1N=Nc1c(S(=O)(=O)O)cc2cc(S(=O)(=O)O)cc(O)c2c1O,-0.0279 (inactive)
19,NC(N)=NC(N)=Nc1c(F)c(F)c(F)c(F)c1F,0.115 (inactive)
20,O=C(O)CCSC1=NCCN1,-0.275 (inactive)
21,CC(C)(C)CC(C)(C)c1cc(O)c(O)c(CN2CCCCC2)c1,-0.183 (inactive)
22,Fc1cccc(Cl)c1/C=N\N=C1c2ccccc2-c2ccccc21,-0.123 (inactive)
23,O=C(O)C1OC1C(=O)O (centres undefined),-0.131 (inactive)
24,COC1/C=C\C=C(/C)C(=O)NC2=CC(=O)C(N)=C(CC(C)CC(OC)C(O)C(C)C=C(C)C1OC(N)=O)C2=O (centres undefined),-1.05 (active)

row,Structure (SMILES),log2 luciferase activity ratio
1,O=C(O)CNC(=O)C1NC(C(F)(F)F)(C(F)(F)F)OC1(C(F)(F)F)C(F)(F)F (centres undefined),0.305 (inactive)
2,CC(C)CCC[C@@H](C)[C@H]1CC[C@H]2[C@@H]3CC[C@H]4C[C@H](N)CC[C@]4(C)[C@H]3CC[C@]12C,0.0721 (inactive)
3,CCCCSCc1nc2nc(Cl)c(Cl)nc2[nH]1,-0.0768 (inactive)
4,Cc1ccccc1C(=N)c1ccccc1Cc1cccc2ccccc12,0.0556 (inactive)
5,O=S1(=O)C(c2ccccc2)C(N2CCCCC2)C1C1CC2c3ccccc3C1c1ccccc12 (centres undefined),0.456 (inactive)
6,O=C(O)c1nn(-c2ccc(Cl)cc2)c2c1C(=O)c1ccccc1C2=O,0.061 (inactive)
7,CC1/C=C/C=C/CC/C=C/C=C/C=C/C=C/C(OC2OC(C)C(O)C(N)C2O)CC2OC(CC(O)C(O)CCC(O)CC(O)CC(O)CC(=O)OC(C)C(C)C1O)CC(O)C2C(=O)O (centres undefined),-0.0951 (inactive) and -0.0559 (inactive)
8,COc1ccc(CNC(C)C(=O)O)cc1 (centres undefined),-0.198 (inactive)
9,CCCNc1ncnc2[nH]ncc12,-0.531 (inactive)
10,CN(C)c1ccc2nc3c(C(=O)O)cc(=O)c(O)c-3oc2c1,-2.21 (active)
11,CSc1nc(C)cc(Nc2ccc(O)c(CN3CCOCC3)c2)n1,0.0575 (inactive)
12,Cc1c(-c2nc(N)nc(C3CC3)c2C)nc(N)nc1C1CC1,-0.199 (inactive)
13,Cc1cc(=O)oc2c(OS(C)(=O)=O)c(OS(C)(=O)=O)ccc12,0.0541 (inactive)
14,O=C(O)Cc1c[nH]c2ccc(F)cc12,-0.736 (active)
15,CC(CSC(=N)N)C(N)=O (centres undefined),0.0537 (inactive)
16,OC1C(O)C(O)C(O)C(O)C1O (centres undefined),-0.102 (inactive)
17,CN(C)CCC(=O)[C@@]1(O)CC[C@H]2[C@@H]3CC=C4C[C@@H](O)CC[C@]4(C)[C@H]3CC[C@@]21C,0.263 (inactive)
18,OC(Cc1cccnc1)(c1ccccc1)c1ccccc1,-0.0482 (inactive)
19,CC[C@@H]1CN(C)[C@H]2Cc3c([nH]c4ccccc34)C(=O)C[C@H]1C2C(=O)OC (some centres undefined),-0.243 (inactive)
20,O=C1c2ccccc2C(=O)N1CCCSc1ccccc1,0.412 (inactive)
21,NCC(=O)C(O)C(O)C(O)CO (centres undefined),0.229 (inactive)
22,N[C@H](C(=O)O)[C@H]1ON=C(Cl)[C@@H]1O,-0.333 (inactive)
